From PubChem
GDH-TPI counter-1: GDH-TPI coupled enzyme inhibition counter-screen; actives 1.2% (n = 360,000); GDH-TPI coupled enzyme counterscreen, NADH absorbance; inhibition, % at 4.8 µM; in the data active = inhibition above about 30%
Mtb FBA inh: Mtb fructose-bisphosphate aldolase inhibition; inhibition, % at 1 µM; purified M. tuberculosis FBA, fluorescence read-out; actives 2.3% (n = 360,000); P9WQA3
Target sequence (P9WQA3 whole entry, looked up): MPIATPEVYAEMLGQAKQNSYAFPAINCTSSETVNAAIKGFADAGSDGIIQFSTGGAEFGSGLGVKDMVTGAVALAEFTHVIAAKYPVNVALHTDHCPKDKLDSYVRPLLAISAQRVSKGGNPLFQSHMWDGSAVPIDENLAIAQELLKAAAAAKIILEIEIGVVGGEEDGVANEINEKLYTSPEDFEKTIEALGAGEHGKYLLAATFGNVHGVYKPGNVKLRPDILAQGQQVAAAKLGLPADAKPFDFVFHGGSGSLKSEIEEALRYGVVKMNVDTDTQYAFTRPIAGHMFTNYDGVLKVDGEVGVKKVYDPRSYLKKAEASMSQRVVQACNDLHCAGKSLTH
CCHFV vOTU inh: blocks the CCHF virus ovarian tumor domain protease; CCHFV vOTU protease, Pep-AMC fluorescence; inhibition, % at 11.5 µM; actives 0.55% (n = 370,000); AID 651958; in the data active = inhibition above about 30%
MazF activator: MazEF (E. coli) toxin RNase activation | P0AE70 | FAM/BHQ RNA-DNA oligo cleavage fluorescence, 5 h | activation, % at 20 µM | actives 0.32% (n = 350,000); in the data active = activation above about 50%
Target sequence (P0AE70 whole entry, looked up): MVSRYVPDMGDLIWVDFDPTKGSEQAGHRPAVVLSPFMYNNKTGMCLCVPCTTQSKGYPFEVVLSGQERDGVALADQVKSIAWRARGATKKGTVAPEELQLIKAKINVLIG
Mtb betalactam: beta-lactam sensitization of Mtb H37Rv | M. tuberculosis H37Rv growth with meropenem, percent inhibition | actives 0.27% (n = 330,000) | inhibition, % at 25 µM; call rule not given here;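 note: growth measured after seven days incubation then overnight dye step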
Mtb FBA confirm: Mtb FBA inhibition, confirmed; purified M. tuberculosis FBA, fluorescence read-out; actives 78% (n = 5,600); inhibition, % at 1 µM; shares compounds with Mtb FBA inh; AID 651616
GDH-TPI counter-2: GDH-TPI inhibition counter-screen for FBA inhibitors | GDH-TPI coupled enzyme counterscreen, fluorescence | shares compounds with Mtb FBA inh | inhibition, % at 1 µM | actives 81% (n = 5,600); in the data active = inhibition above about 10%
Of the large screens only hits and unclear results are named; the others gave an inactive call (follow-up assays come after a bar, where shown); ! = a repeat was not active. The list is not random: actives were taken first. Their share in the collection is about 4%. Cut-off read from the data, not from the text of the source, unless noted: active = inhibition above about 27%; inactive = the rest.

Cc1coc2c1c(C)cc1oc(=O)c(CC(=O)NCCCCCC(=O)O)c(C)c12	Mtb FBA inh 62 | Mtb FBA confirm active | GDH-TPI counter-2 175
COC(=O)C[C@H]1CC[C@@H]2[C@H](COc3ccc(NC(=O)NCc4ccccc4)cc3C(=O)N2C)O1	none (no result: GDH-TPI counter-1, Mtb FBA inh, MazF activator, Mtb betalactam)
Cc1ccnc2nc(NC(=O)c3ccco3)nn12	none
Cc1ccc2cc(C#N)c(NCc3ccccc3)nc2c1	Mtb FBA inh 32 | Mtb FBA confirm 53 | GDH-TPI counter-2 44
COC(=O)N/N=C/c1cc(N=Nc2ccccc2Cl)ccc1O	none
COC(=O)Cc1c(C)c2ccc(OC3CCCCC3=O)cc2oc1=O (stereo not given)	Mtb FBA inh 103 | Mtb FBA confirm 140 | GDH-TPI counter-2 144
COC(=O)Cc1c(C)c2ccc(OC3CCCCC3=O)c(C)c2oc1=O (stereo not given)	Mtb FBA inh 108 | Mtb FBA confirm inactive | GDH-TPI counter-2 17
O=C(Nc1nc2nc(-c3ccccc3)cc(-c3ccccc3)n2n1)c1ccco1	Mtb FBA inh 43 | Mtb FBA confirm 132 | GDH-TPI counter-2 98
COc1ccc([C@@H]2[C@@H](C)N(c3ccccc3)c3ccccc3C(=O)N2Cc2ccccc2)cc1	none (no result: Mtb betalactam)
Cc1cc(C)cc(Oc2coc3c(CN(C)C)c(O)ccc3c2=O)c1	Mtb FBA inh 92 | Mtb FBA confirm 77 | GDH-TPI counter-2 68
Cc1cnc(N)c2c(=O)oc3ccccc3c12	Mtb FBA inh 61 | Mtb FBA confirm active | GDH-TPI counter-2 active
CC(=O)N1CCN(c2nc(-c3ccco3)c3c(c2C#N)CC(C)(C)SC3)CC1	none
Cc1ccc(-c2cc(C(=O)NCCCN3CCOCC3)c3ccccc3n2)cc1C	Mtb FBA inh 66 | Mtb FBA confirm 70 | GDH-TPI counter-2 70
Cc1cc(=O)oc2cc(NC(=O)C(C)N3C(=O)C4CCCCC4C3=O)ccc12 (stereo not given)	Mtb FBA inh 85 | Mtb FBA confirm 65 | GDH-TPI counter-2 35
CCOC(=O)c1oc2c(CN3CCCCC3C)c(O)ccc2c(=O)c1-c1ccc(OC)c(OC)c1 (stereo not given)	none
CCOc1ccc(-c2cc(C)n3nc(C(N)=O)cc3n2)cc1	Mtb FBA inh 52 | Mtb FBA confirm inactive | GDH-TPI counter-2 inactive
Nc1ccc(C2=Nc3cccc4cccc(c34)N2)cc1	none (no result: Mtb betalactam)
Cc1ccc(-c2cc(C(=O)Nc3cc(C)on3)c3ccccc3n2)cc1	none
CN(C)[C@@H]1CCN(c2cccc3c2S(=O)(=O)N(C2CC2)CCCO3)C1	none (no result: GDH-TPI counter-1, Mtb FBA inh, MazF activator, Mtb betalactam)
O=C(NC1=NCCS1)c1cc(-c2cccs2)nc2ccccc12	Mtb FBA inh 44 | Mtb FBA confirm 87 | GDH-TPI counter-2 63
N#Cc1cc2c([nH]c1=O)CCCC2	Mtb FBA inh 68 | Mtb FBA confirm 97 | GDH-TPI counter-2 91
Cc1ccc(-c2cc(C(=O)O)c3cc(Br)ccc3n2)s1	GDH-TPI counter-1 41!, Mtb FBA inh 32 | Mtb FBA confirm 197! | GDH-TPI counter-2 194!
COCc1cc(C)nc2sc(C(=O)OC(C)C)c(N)c12	Mtb FBA inh 41 | Mtb FBA confirm active | GDH-TPI counter-2 175
C=CCN(CC#Cc1ccccc1)Cc1ccc2c(c1)OCO2	none (no result: GDH-TPI counter-1, Mtb FBA inh, MazF activator, Mtb betalactam)
COCCNc1nc(-c2ccc(Cl)cc2C)c2sccc2n1	Mtb FBA inh 69 (no result: MazF activator, Mtb betalactam) | Mtb FBA confirm inactive | GDH-TPI counter-2 inactive
CCCC(NS(=O)(=O)c1ccc(C)cc1)C(=O)O (stereo not given)	none
COc1cccc(NC(=O)Nc2c(-c3ccc(C(F)(F)F)cc3)nc3ncccn23)c1	none (no result: GDH-TPI counter-1, Mtb FBA inh, MazF activator, Mtb betalactam)
Cc1ccc(-c2cc(C(=O)OCC(=O)NC3CC3)c3ccccc3n2)cc1	Mtb FBA inh 37 | Mtb FBA confirm 95 | GDH-TPI counter-2 81
O=c1oc2ccccc2c2c1cnc1ccccc12	none (no result: Mtb betalactam)
CC(C)c1ccc(/C=C/C2=NNC(=O)CC2)cc1	none
C[C@@H]1OC(C2CCCCC2)N(C)[C@H]2C[C@H]3c4cc(N5CCOCC5)ccc4CCN3C[C@@H]12 (stereo not given in full)	none (no result: GDH-TPI counter-1, Mtb FBA inh, MazF activator, Mtb betalactam)
CC(=NNC(=O)CSc1nnc(-c2ccc(C(C)(C)C)cc2)n1-c1ccccc1)c1cccc2ccccc12	none (no result: GDH-TPI counter-1, Mtb FBA inh, MazF activator, Mtb betalactam)
COC(=O)[C@@]12CCCCC3=C1N(CCC3)C(=O)[C@H]2CC(=O)NCc1ccc(OC)c(OC)c1	none (no result: GDH-TPI counter-1, Mtb FBA inh, MazF activator, Mtb betalactam)
